Data from PubChem BioAssay (NCATS).
Active and inactive are the calls of the source.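 How the source made its calls: active means compounds whose dose series gives a full or clear partial fitted curve of increased nuclear translocation; inconclusive means weak partial curve or effect only at the top dose; inactive means no dose-dependent translocation response.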

Target: Glucocorticoid receptor (Homo sapiens) (UniProt P04150)
Assay: GR-GFP Redistribution (AID 450)
Settings: U2OS GR-GFP nuclear translocation, laser cytometry, 2 h; series mostly up to 20.6 µM
Potency means the concentration at half of the fitted maximal effect.

Chain of Glucocorticoid receptor (Homo sapiens) (P04150 whole entry, looked up): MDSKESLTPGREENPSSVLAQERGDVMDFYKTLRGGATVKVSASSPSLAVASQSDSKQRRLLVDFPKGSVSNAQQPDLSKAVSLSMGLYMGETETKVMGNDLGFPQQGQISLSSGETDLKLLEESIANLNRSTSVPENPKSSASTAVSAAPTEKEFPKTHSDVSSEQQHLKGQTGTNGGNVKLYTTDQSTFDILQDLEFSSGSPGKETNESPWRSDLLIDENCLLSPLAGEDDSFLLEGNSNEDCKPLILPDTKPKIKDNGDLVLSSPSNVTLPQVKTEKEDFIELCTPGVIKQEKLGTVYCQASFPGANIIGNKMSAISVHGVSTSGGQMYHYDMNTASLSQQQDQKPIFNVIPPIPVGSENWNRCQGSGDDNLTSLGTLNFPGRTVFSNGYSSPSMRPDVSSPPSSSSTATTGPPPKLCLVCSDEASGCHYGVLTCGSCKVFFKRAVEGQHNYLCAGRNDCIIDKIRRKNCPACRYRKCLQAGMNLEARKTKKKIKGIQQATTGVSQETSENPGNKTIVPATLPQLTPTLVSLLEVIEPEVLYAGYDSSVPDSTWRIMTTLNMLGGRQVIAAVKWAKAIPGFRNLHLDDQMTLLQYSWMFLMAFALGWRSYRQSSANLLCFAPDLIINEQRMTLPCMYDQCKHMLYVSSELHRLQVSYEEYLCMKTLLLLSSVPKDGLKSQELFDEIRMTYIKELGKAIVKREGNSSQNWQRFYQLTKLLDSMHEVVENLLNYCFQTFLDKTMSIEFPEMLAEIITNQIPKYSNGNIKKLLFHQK

Potency, inactive:
CCOC(=O)c1c(-c2cccs2)csc1NC(=O)c1ccncc1 > 20.6 µM
CSc1nc(N)c(C#N)c(-c2ccccc2Cl)c1C#N > 20.6 µM
COc1cccc(OCCN2CCN(c3ncnc4c3cnn4-c3ccccc3)CC2)c1 > 20.6 µM
N#CC1=C(SCC(=O)c2ccc(Cl)cc2)NC2=C(C(=O)CCC2)C1c1ccco1 (stereo not drawn) > 20.6 µM
CC1(C)Cc2c(C#N)c(OCC(=O)c3ccc(Cl)cc3)nc(-c3ccoc3)c2CO1 > 20.6 µM
CCOC(=O)CSc1nc(N)c(C(=O)Nc2ccc(N(C)C)cc2)s1 > 20.6 µM
CN(Cc1ccccc1)c1ncnc2ccc(Br)cc12 > 20.6 µM
CC[C@]1(O)C[C@H]2CN(CCc3c([nH]c4ccccc34)[C@](C(=O)OC)(c3cc4c(cc3OC)N(C)[C@@H]3[C@](O)(C(=O)OC)[C@H](OC(C)=O)[C@]5(CC)C=CCN6CC[C@]43[C@@H]65)C2)C1 > 46 µM
CN(C)c1ccc(NC(=O)c2sc(SCC(=O)Nc3nccs3)nc2N)cc1 > 20.6 µM
Cc1cc(-c2cc(-c3ccc(Cl)cc3)nc(N)c2C#N)co1 > 20.6 µM
COc1ccc(C(=O)CSC2=C(C#N)C3(CCCCC3)C(C#N)=C(N)N2)cc1 > 20.6 µM
Nc1ncnc2c1ncn2[C@@H]1O[C@@H](CO)[C@H](O)[C@@H]1O > 46 µM
COc1ccc(-c2nnc3sc(-c4ccccc4OC)nn23)cc1 > 20.6 µM
